The values below come from PubChem BioAssay AID492952 (Southern Research Specialized Biocontainment Screening …, 2010).

Usually inhibition stands for the drop in the measured response relative to a control, in per cent.

Screen size: about 2,300 compounds; about 1,500 (65%) were called active. How the calls were made is not given here. The set was probably picked from earlier hits. This is one part of the list. Entries with a potency or affinity are not part of this list.

A short description of this assay: replicating M. tuberculosis growth inhibition, dose response, non-replicating M. tuberculosis project, H37Rv (AID 492952).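 Further: Mycobacterium tuberculosis grown in culture; growth inhibition read after a week of incubation; 0% = bacteria alone untreated and 100% = bacteria with high antibiotic.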 To be noted: series mostly up to 50 µM; inhibition: at the top concentration.
Regarding `O=C(CNC(=O)c1ccccc1F)OCc1csc(-c2ccccc2)n1`, the “inhibition” value is 0.12% (inactive). With `CCCOC(=O)c1ccc(OC(=O)c2ccco2)cc1`, the “inhibition” value was 12% (inactive).

For `O=C(NCC1CCCCC1)c1ccco1`, the “inhibition” value is -0.2% (inactive). Take `C/C(=N/NC(=O)c1cccc(C)c1)c1c(O)cc(C)oc1=O`: the “inhibition” value was 17.8% (inactive).

As for `COc1cccc(NC(=O)c2ccc(-c3ccc([N+](=O)[O-])cc3)o2)c1`, the “inhibition” value was 24.3% (inactive). As for `O=C(Nc1ncc([N+](=O)[O-])s1)c1cccs1`, the “inhibition” value was 6.4% (inactive). For `O=C1/C(=C\c2ccco2)SC(=S)N1c1ccc(O)cc1`, the “inhibition” value was 8.77% (inactive).

Consider `Cc1c(Cl)cccc1NC(=O)C1COc2ccccc2O1` (stereo not given), for which the “inhibition” value was 6.98% (inactive). For the compound `Cc1ccccc1C(=O)NNc1ccc([N+](=O)[O-])cc1`, the “inhibition” value was -3.91% (inactive). With `O=C(NNC1=C(C(=O)C(F)(F)F)CCC1)c1ccccc1Cl`, the “inhibition” value was 5.77% (inactive). With `O=C(COc1ccc2ccccc2c1)N1CCCC1`, the “inhibition” value is -4.79% (inactive).

Take `O=C(c1cccc2cccc(O)c12)N1CCCCC1`: the “inhibition” value was 7.84% (inactive). On to `Cc1ccc(C(=O)N/N=C/c2cccc3ccccc23)cn1`, for which the “inhibition” value was -2.22% (inactive). Consider `CCN(CC)CCSc1nnc2c3cc(C)ccc3n(Cc3ccccc3)c2n1`, for which the “inhibition” value was 27% (inactive). Turning to `Cc1ccc(NC(=O)C2CC2c2ccccc2)cc1` (stereo not given), the “inhibition” value was -6.03% (inactive). The same measure for `N#Cc1ccc(CSc2nnc(-c3cccnc3)o2)cc1`: 2.49% (inactive); for `Cc1nnc(SCCC(=O)Nc2ccc(Cl)cc2)o1`: 0% (inactive).

In the case of `O=C(CCSc1nnc(-c2ccncc2)o1)Nc1cccc(Cl)c1`, the “inhibition” value is 22.7% (inactive). On to `CCOC(=O)CN1NC2(CCC(C)CC2)NC1=S` (stereo not given), for which the “inhibition” value was 1.45% (inactive). As to `O=c1c2c([N+](=O)[O-])cc([N+](=O)[O-])cc2sn1-c1ccc(Br)cc1`, the “inhibition” value is -3.61% (inactive). As to `O=c1c2cc(Cl)ccc2nc(-c2ccccc2Cl)n1O`, the “inhibition” value was 2.14% (inactive). As for `O=[N+]([O-])c1ccc2nc(SCc3cn4cc(Cl)ccc4n3)[nH]c2c1`, the “inhibition” value is -1.37% (inactive). For `Cc1nc2ccc(Cl)cc2nc(C)/c1=N\O` the value was 18.5% (inactive).

For `O=C(NNc1nc2ccccc2s1)c1ccc(F)cc1`, the “inhibition” value is 10.5% (inactive).

As for `CC(C)CCC1=NN(C(=O)c2ccco2)C(O)(C(F)(F)F)C1` (stereo not given), the “inhibition” value is -0.92% (inactive). On to `CCOC(=O)C1(CC2CCCCO2)CCN(Cc2nccn2-c2ccc(OC)cc2)CC1` (stereo not given), for which the “inhibition” value is 3.85% (inactive). As to `CCCCNS(=O)(=O)c1ccc(OCC(=O)OC)cc1`, the “inhibition” value was 0.69% (inactive). As to `NNC(=O)COc1cccc(Oc2ccccc2)c1`, the “inhibition” value is 11.4% (inactive). Turning to `COC(=O)c1ccc(OCC(=O)c2cccc(OC)c2)cc1`, the “inhibition” value was 1.08% (inactive). On to `C=CCOC(=O)c1ccc(-n2cnc(C)n2)nc1`, for which the “inhibition” value was 18.1% (inactive). Take `CCn1cc(/C=N\NC(=O)c2ccc(F)cc2)cn1`: the “inhibition” value was -0.27% (inactive).

As for `O=C(c1cc(F)ccc1F)C1CCCN(Cc2ccc3nonc3c2)C1` (stereo not given), the “inhibition” value is 6.97% (inactive). `Cc1ccc(NC(=S)C2=C(O)c3sccc3N(C)S2(=O)=O)cc1`: the “inhibition” value is 1.4% (inactive). For `COc1ccc(CC(=O)Nc2nccs2)cc1OC` the value was -15.2% (inactive); for `O=C(Nc1sc2c(c1C(=O)O)CCCCC2)c1ccccc1F`, 1.46% (inactive). With `N#Cc1ccsc1NC(=O)c1ccc(Cl)c([N+](=O)[O-])c1`, the “inhibition” value was -1.52% (inactive). Turning to `O=C1NC(=O)N(Cc2ccco2)C(=O)/C1=C\c1cccn1CCOc1ccc(Cl)cc1`, the “inhibition” value is -2.12% (inactive).

Take `Cc1cc(Br)ccc1OCCCCN1CCC(C)CC1`: the “inhibition” value was 13.3% (inactive). `CCCCCOc1ccc(CSC2=NCCN2)cc1[N+](=O)[O-]`: the “inhibition” value is 3.34% (inactive). As to `C=CCN(CC=C)CC(=O)Nc1ccc(S(N)(=O)=O)cc1`, the “inhibition” value is -1.05% (inactive). With `NC(=O)CN1CCN(C2CC(=O)N(CCc3ccccc3)C2=O)CC1` (stereo not given), the “inhibition” value is -0.23% (inactive). In the case of `COC(=O)c1cccc(COC(=O)c2cc3ccccc3oc2=O)c1`, the “inhibition” value was 5.68% (inactive). For the compound `O=C(COC(=O)C1CC2C=CC1C2)Nc1ccccc1` (stereo not given), the “inhibition” value is -4.32% (inactive). The same measure for `O=c1oc2ccccc2c2c1nnn2CCO`: 4.47% (inactive); for `CCC(C)n1c(=S)[nH]c2ccccc2c1=O` (stereo not given): 10.9% (inactive); for `CCOC(=O)c1sc(NC(=O)CCN2CC(C)OC(C)C2)c(C(=O)OCC)c1C` (stereo not given): -3.06% (inactive). Take `OCC1(CCOc2ccccc2)CCN(Cc2cc(Cl)ccc2O)CC1`: the “inhibition” value was -8.49% (inactive). For `O=[N+]([O-])c1ccc(-c2nc3ccc([N+](=O)[O-])cc3[nH]2)cc1` the value was 8.42% (inactive); for `c1ccc(OCc2nn3c(-c4ccccn4)nnc3s2)cc1`, 10.3% (inactive); for `O=[N+]([O-])c1ccc2nc(SCc3cn4ccccc4n3)[nH]c2c1`, -0.45% (inactive).

Turning to `C/C(=N/NC(=O)c1cc2ccccc2cc1O)C1C(=O)c2ccccc2C1=O`, the “inhibition” value is -4.56% (inactive).

With `O=C(NCC1CCCCC1)c1ccc([N+](=O)[O-])cc1`, the “inhibition” value was -4.51% (inactive).

As to `O=C(CCSc1ccc(Cl)cc1)NC1CCCC1`, the “inhibition” value was 6.09% (inactive). In the case of `O=C(COC(=O)c1ccc(Br)o1)NC1CCCCC1`, the “inhibition” value is 15.1% (inactive). Take `Nc1c(Cl)cc(Cl)cc1C(=O)OCC(=O)N1CCCC1`: the “inhibition” value was -1.22% (inactive). Regarding `Oc1ccc2cc(Br)ccc2c1CN1CCCC1`, the “inhibition” value was -13.2% (inactive).

Take `CCCOC(=O)NC1CCS(=O)(=O)C1` (stereo not given): the “inhibition” value was -8.04% (inactive). With `CCCCN(C/C=C/c1ccccc1OC)Cc1ccccc1`, the “inhibition” value is 4.31% (inactive).

On to `CCOC(=O)C1CCN(Cc2ccc(-c3ccccc3)cc2)CC1`, for which the “inhibition” value is -1.35% (inactive). Consider `CC(C)N=C1SC(CC(=O)Nc2ccccc2)C(=O)N1C(C)C` (stereo not given), for which the “inhibition” value was -8.82% (inactive). For the compound `O=C(COC(=O)c1ccccc1Br)Nc1ccccc1F`, the “inhibition” value is 9.48% (inactive). Take `CCOC(=O)C1=C(C)NC(=O)NC1c1ccc(-c2ccc(F)cc2)o1` (stereo not given): the “inhibition” value is 10.4% (inactive). As for `Fc1ccc(-c2nnc(-c3ccc(F)cc3)o2)cc1`, the “inhibition” value was -2.38% (inactive). As to `CCC(=O)c1ccc(OC(=O)c2ccc(Br)o2)cc1`, the “inhibition” value was 9.11% (inactive). Consider `CCC(C)(C)NC(=O)c1ccc(Br)o1`, for which the “inhibition” value was -1.76% (inactive). Regarding `O=C(NC1CCCC1)c1nc2c(nnn2Cc2cccc(Cl)c2)c(=O)[nH]1`, the “inhibition” value was 18.1% (inactive). Turning to `COc1ccc(O)c(C(=O)CC(=O)c2ccc(F)cc2)c1`, the “inhibition” value was 23.9% (inactive). Take `NC(=O)c1cccnc1Nc1cccc(F)c1`: the “inhibition” value is 4.49% (inactive).

For the compound `c1ccc(-c2noc(CC3CCCCC3)n2)nc1`, the “inhibition” value is -1.22% (inactive). As to `Sc1oc(-c2ccccc2)cc1C=Nc1ccccc1`, the “inhibition” value was 0.97% (inactive). As for `COc1ccc(NC(=O)CO/N=C2/CCCc3nonc32)c(OC)c1`, the “inhibition” value was -3.53% (inactive). The same measure for `O=C(N/N=C/c1ccccc1O)c1cccc(C(F)(F)F)c1`: 14.5% (inactive). Regarding `O=C(N/N=C/c1cc(Br)cc(Br)c1O)c1cccc(N2CCCC2=O)c1`, the “inhibition” value is 3.22% (inactive). As to `CCCNC(=O)OCC12CC3CC(CC(C3)C1)C2`, the “inhibition” value is -7.66% (inactive). For `O=C(COC(=O)c1ccccc1)NC12CC3CC(CC(C3)C1)C2`, the “inhibition” value was -0.01% (inactive).

Regarding `CCCCCCCC(=O)N/N=C(\C)c1ccc(O)cc1O`, the “inhibition” value was -8.78% (inactive). As to `CSC1=N/C(=C\c2ccc(Br)o2)C(=O)S1`, the “inhibition” value was 5.39% (inactive). As for `O=C(N/N=C/c1cn[nH]c1-c1ccccc1)c1ccco1`, the “inhibition” value was 1.45% (inactive). On to `O=C(NNC1CC(=O)N(c2ccccc2)C1=O)c1ccco1` (stereo not given), for which the “inhibition” value was -0.27% (inactive). Take `CC(=O)Nc1cccc(-c2nc3ccccc3c(=O)o2)c1`: the “inhibition” value is 7.03% (inactive).
